This is an account of results in PubChem BioAssay (EPA / NIEHS).

Usually AC50 stands for the midpoint of the concentration-response curve, whichever way the signal moves.

Active and inactive are the calls of the source. Rule for the calls: active = hit-call score of the fitted dose curve at least 0.9, where 1 is the maximum; inactive = score below 0.9.

Read-out in assay [1]: Vascular endothelial growth factor receptor 2 (Homo sapiens) (UniProt P35968)
The assay can be described thus: BSK_4H_VEGFRII: BioMAP Diversity Plus: 4H Assay for Vascular endothelial growth factor receptor 2 (VEGFR2) Biomarker Activity (AID 2283031). To be noted: primary human endothelial cells (HUVEC); actives raise or lower the signal. The essentials:
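Primary human umbilical vein endothelial cells (4H system), 24 h exposure; cell-surface VEGFR2 measured by ELISA. Bidirectional fitting versus DMSO; cytotoxicity checked in parallel by SRB total-protein staining.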

Read-out in assay [2]: Human Leukocyte Antigen - DR isotype (HLADR), HLA-DRA (gene 3122)
The assay can be described thus: BSK_BE3C_HLADR: BioMAP Diversity Plus: BE3C Assay for Human Leukocyte Antigen - DR isotype (HLADR) Biomarker Activity (AID 2283032). As to conditions: primary human bronchial epithelial cells; actives raise or lower the signal. The method in brief: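 Human primary bronchial epithelial cells in the BE3C system were exposed to chemicals for 24 h, after which HLA-DR levels were quantified by ELISA. Activity was fitted bidirectionally, gain or loss of signal, against DMSO as negative control and baseline.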

Read-out in assay [3]: Vascular cell adhesion molecule 1 (VCAM1), VCAM1 (gene 7412)
In words: BSK_4H_VCAM1: BioMAP Diversity Plus: 4H Assay for Vascular cell adhesion molecule 1 (VCAM1) Biomarker Activity (AID 2283033).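 For outcome: cell-surface VCAM-1 protein measured by ELISA.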 As to conditions: primary human endothelial cells (HUVEC); actives raise or lower the signal. The method in brief: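 Primary human umbilical vein endothelial cells were exposed to chemicals for 24 h, after which VCAM-1 was quantified by ELISA. Responses were fitted bidirectionally against DMSO as negative control and activity baseline.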

Read-out in assay [4]: Interferon-gamma inducible Protein 10 (IP10), CXCL10 (gene 3627)
In words: BSK_BE3C_IP10: BioMAP Diversity Plus: BE3C Assay for Interferon-gamma inducible Protein 10 (IP10) Biomarker Activity (AID 2283034). To be noted: primary human bronchial epithelial cells; actives raise or lower the signal. The method in brief:
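Human primary bronchial epithelial cells were exposed to chemicals for 24 hours, after which IP-10 levels were measured by ELISA. Data were fitted bidirectionally against DMSO, which served as the negative control and activity baseline.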

Read-out in assay [5]: Monokine induced gamma interferon (MIG), CXCL9 (gene 4283)
In words: BSK_BE3C_MIG: BioMAP Diversity Plus: BE3C Assay for Monokine induced gamma interferon (MIG) Biomarker Activity (AID 2283035). To be noted: primary human bronchial epithelial cells; actives raise or lower the signal. The essentials: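 Primary human bronchial epithelial cells treated for 24 h; MIG levels measured by ELISA, fitted bidirectionally versus DMSO. Parallel SRB total-protein staining assessed cytotoxicity.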

Read-out in assay [6]: Transforming growth factor beta 1 (TGFb1), TGFB1 (gene 7040)
The assay can be described thus: BSK_BE3C_TGFb1: BioMAP Diversity Plus: BE3C Assay for Transforming growth factor beta 1 (TGFb1) Biomarker Activity (AID 2283036). As to conditions: primary human bronchial epithelial cells; actives raise or lower the signal. The essentials: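 Human primary bronchial epithelial cells (BE3C system) were dosed with chemical and TGF-b1 levels measured by ELISA at 24 h. Activity was fitted bidirectionally relative to DMSO negative control as baseline.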

Read-out in assay [7]: Plasminogen activator inhibitor-1 (PAI1), SERPINE1 (gene 5054)
The assay can be described thus: BSK_BE3C_PAI1: BioMAP Diversity Plus: BE3C Assay for Plasminogen activator inhibitor-1 (PAI1) Biomarker Activity (AID 2283037). As to conditions: primary human bronchial epithelial cells; actives raise or lower the signal. The essentials: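 Human primary bronchial epithelial cells were exposed to chemical for 24 h, then PAI-1 was quantified by ELISA. Activity was fitted bidirectionally relative to the DMSO negative control baseline.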

Read-out in assay [8]: urokinase plasminogen activator (uPA), PLAU (gene 5328)
The assay can be described thus: BSK_BE3C_uPA: BioMAP Diversity Plus: BE3C Assay for urokinase plasminogen activator (uPA) Biomarker Activity (AID 2283038).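 For outcome: uPA protein level quantified by ELISA in cell cultures; uPA read one day after compound addition.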 To be noted: primary human bronchial epithelial cells; actives raise or lower the signal. The essentials: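 Primary human bronchial epithelial cells, uPA measured by ELISA 24 h after dosing. Bidirectional change relative to DMSO; cytotoxicity checked in parallel cultures by sulforhodamine B total-protein staining.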

Read-out in assay [9]: Urokinase-type plasminogen activator receptor (uPAR), PLAUR (gene 5329)
The assay can be described thus: BSK_BE3C_uPAR: BioMAP Diversity Plus: BE3C Assay for Urokinase-type plasminogen activator receptor (uPAR) Biomarker Activity (AID 2283039).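 For outcome: cells exposed to compound for one day before measurement.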 To be noted: primary human bronchial epithelial cells; actives raise or lower the signal. The essentials:
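Primary human bronchial epithelial cells were dosed with chemical and harvested 24 h later; uPAR was quantified by ELISA. Activity was fitted bidirectionally against DMSO as negative control and baseline.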

`CC(Oc1cccc(Cl)c1)C(=O)O` (stereo unspecified): the result in [1], in [2], in [3], in [4], in [5] and in [6] was inactive. For the same compound, the outcome in assay [7], in assay [8] and in [9] was inactive.
Take `CNc1cnn(-c2cccc(C(F)(F)F)c2)c(=O)c1Cl`: the outcome in assay [1], in assay [3], in assay [4], in [5], in [6] and in [7] was inactive. For the same compound, the outcome in assay [8] and in assay [9] was inactive. In [2], the AC50 was 23.7 µM (active).
In the case of `CNC(=O)ON=C(SC)C(=O)N(C)C`, the result in assay [2], in assay [3], in assay [4], in assay [5], in assay [6] and in [7] was inactive. For the same compound, the outcome in assay [8] and in [9] was inactive.
On to `S=C1NCCN1`, for which the outcome in assay [2], in assay [3], in assay [4], in [5], in assay [6] and in [7] was inactive. In addition, in assay [8], the outcome was inactive.
For the compound `CC(C)N(C(=O)SCC(Cl)=C(Cl)Cl)C(C)C`, the result in [2], in [4], in [5], in assay [6], in assay [7] and in assay [8] was inactive. Moreover, in assay [9], the result was inactive. Besides, the AC50 in assay [3] is 33.1 µM (active).
For `COc1cc(OC)nc(Sc2cccc(Cl)c2C(=O)O)n1`, the outcome in assay [1], in [2], in [3], in [4], in assay [5] and in assay [6] was inactive. Besides, the result in assay [7] and in assay [8] was inactive.
With `CC(COc1ccc(Oc2ccccc2)cc1)Oc1ccccn1` (stereo unspecified), the result in assay [2], in [3], in [4], in assay [5], in assay [6] and in assay [7] was inactive. In [8], the AC50 was 17.8 µM (active).
Consider `CN1COCN(Cc2cnc(Cl)s2)C1=N[N+](=O)[O-]`, for which the result in [2], in [3], in [4], in [5], in [6] and in [7] was inactive. Also, the result in [8] was inactive.
For `CCCOc1nn(C(=O)NS(=O)(=O)c2ccccc2C(=O)OC)c(=O)n1C`, the outcome in [2], in assay [3], in [4], in [5], in assay [6] and in [7] was inactive. Moreover, the outcome in assay [8] was inactive.
As to `C[N+]1(C)CCCCC1`, the result in assay [1], in assay [2], in assay [3], in assay [4], in [5] and in assay [7] was inactive. For the same compound, in assay [8], the result was inactive. Further, the AC50 in assay [6] was 193 nM (active).
On to `CCCCOC(=O)[C@@H](C)Oc1ccc(Oc2ccc(C#N)cc2F)cc1`, for which the outcome in assay [1], in [2], in assay [3], in assay [4], in assay [5] and in assay [6] was inactive. Moreover, the result in assay [7] and in assay [8] was inactive.
On to `CNC(=O)ON=C(C)SC`, for which the result in assay [1], in assay [2], in [3], in assay [4], in assay [5] and in assay [6] was inactive. Moreover, the outcome in assay [7], in assay [8] and in assay [9] was inactive.
In the case of `CCC(=NOC/C=C/Cl)C1=C(O)CC(C2CCOCC2)CC1=O` (stereo unspecified), the outcome in assay [1], in assay [2], in assay [3], in [4], in [5] and in [6] was inactive. For the same compound, the outcome in assay [7] and in assay [8] was inactive.
For `CCOP(=O)(NC(C)C)Oc1ccc(SC)c(C)c1` (stereo unspecified), the outcome in [2], in assay [3], in assay [4], in assay [5], in assay [6] and in assay [7] was inactive. Moreover, the result in assay [8] was inactive.
As to `CCOP(=O)(SC(C)CC)N1CCSC1=O` (stereo unspecified), the outcome in assay [1], in assay [2], in [3], in assay [4], in assay [5] and in assay [6] was inactive. In addition, the outcome in assay [7] and in [8] was inactive.
Turning to `C#CCC1=C(C)C(OC(=O)C2C(C=C(C)C)C2(C)C)CC1=O` (stereo unspecified), the result in [2], in assay [3], in assay [5], in assay [6], in assay [7] and in [8] was inactive. Moreover, the AC50 in assay [4] is 27.1 µM (active).
For `CN(C)C(=O)Nc1cccc(C(F)(F)F)c1`, the result in assay [2], in assay [3], in assay [4], in assay [5], in assay [6] and in [7] was inactive. For the same compound, the result in assay [8] and in assay [9] was inactive.
With `COP(=O)(NC(C)=O)SC` (stereo unspecified), the result in [2], in assay [3], in assay [4], in assay [5], in assay [6] and in assay [7] was inactive. In addition, the result in [8] and in assay [9] was inactive.
As for `CC(C1CC1)C(O)(Cn1cncn1)c1ccc(Cl)cc1` (stereo unspecified), the result in assay [2], in assay [3], in assay [4], in [5], in assay [6] and in assay [7] was inactive. Moreover, the outcome in [8] and in assay [9] was inactive.
Consider `CCOP(=S)(Oc1cnc(C(C)(C)C)nc1)OC(C)C` (stereo unspecified), for which the outcome in [2], in assay [4], in [5], in assay [6], in assay [7] and in [8] was inactive. The outcome in assay [9] was inactive. Moreover, the half-maximal activity concentration (AC50) in assay [3] is 36.8 µM (active).
As to `N#CSCSC#N`, the outcome in assay [2], in [4], in [5], in assay [6], in assay [7] and in assay [8] was inactive. Further, the result in assay [9] was inactive. For the same compound, the AC50 in [3] was 6.29 µM (active).
On to `CCOP(=S)(OCC)Oc1ccc2c(C)c(Cl)c(=O)oc2c1`, for which the result in [1], in assay [2], in assay [3], in assay [4], in assay [5] and in [6] was inactive. The result in assay [8] was inactive.
For `CCCCN(CC)c1c([N+](=O)[O-])cc(C(F)(F)F)cc1[N+](=O)[O-]`, the outcome in assay [1], in assay [2], in assay [5], in assay [6], in assay [7] and in [8] was inactive. The half-maximal activity concentration (AC50) in [3] was 20 µM (active); in assay [4] it was 29.9 µM (active).
For the compound `CC1=NNC(=O)N(/N=C/c2cccnc2)C1`, the result in [2], in [3], in assay [4], in [5], in [6] and in [7] was inactive. For the same compound, the result in assay [8] was inactive.
`C#CC(C)(C)NC(=O)c1cc(Cl)cc(Cl)c1`: the results for the AC50 in assay [2] and in assay [4] were 4.39 µM (active) and 14.9 µM (active), respectively. Besides, the outcome in assay [3], in [5], in [6], in assay [7] and in assay [8] was inactive.
`CNC(=O)Oc1cccc2c1OC(C)(C)O2`: the result in assay [2], in assay [4], in [5], in assay [6], in [7] and in assay [8] was inactive. Besides, in assay [3], the AC50 is 20 µM (active).
Regarding `COP(=O)(OC)SCn1c(=O)oc2cc(Cl)cnc21`, the result in [1], in [3], in assay [5], in [6], in [7] and in assay [8] was inactive. The AC50 in assay [2] is 22 µM (active); in assay [4], 31.2 µM (active).
With `CC1(C(=O)Nc2ccc(O)c(Cl)c2Cl)CCCCC1`, the outcome in [1], in assay [2], in [3], in [4], in [5] and in [6] was inactive. Also, the outcome in [7], in assay [8] and in assay [9] was inactive.
As for `CN(C)NC(=O)CCC(=O)O`, the outcome in [2], in [3], in assay [4], in assay [5], in [6] and in assay [7] was inactive. For the same compound, the result in [8] and in [9] was inactive.
Take `CCCOCC(=Nc1ccc(Cl)cc1C(F)(F)F)n1ccnc1`: the AC50 in [2] was 25.7 µM (active); in assay [3], 30.7 µM (active); in assay [4], 32.3 µM (active); in assay [5] it was 35.3 µM (active); in assay [7], 30.9 µM (active); in assay [8], 34.5 µM (active). Also, the AC50 in assay [9] is 32.8 µM (active).
With `O=C(O)c1cc(Oc2ccc(C(F)(F)F)cc2Cl)ccc1[N+](=O)[O-]`, the result in [2], in [3], in assay [4], in assay [5], in [6] and in assay [7] was inactive. Besides, the result in [8] and in assay [9] was inactive.
